Only a selection was taken, and hits are over-represented in it overall.
HT1080NT lethal: qHTS for induction of synthetic lethality in tumor cells producing 2HG: qHTS for the HT-1080-NT fibrosarcoma cell line; HT-1080-NT fibrosarcoma viability, CellTiter-Glo ATP luminescence, 48 h; Potency, µM (titrated, usually from 46.1 µM), without a hit: at the top dose activity, negative = less viability, hits mostly cytotoxic; hit rate 1.6% among 360,000; AID 686970, 2013;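 note: NT is the 2HG producing partner of a matched IDH1 knockdown line; potency is the fitted concentration of half-maximal effect; 0% = DMSO-treated cells and -100% = media-only wells without cells; nearly all actives have a fitted effect of over 55% in size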
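Luminescent CellTiter-Glo readout after 48 hours of compound exposure at 37 degrees C defined viability of HT-1080-NT cells. Activity was normalized to DMSO wells and cell-free media wells; concentration-response curves were fitted and assigned curve classes.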
TDP1 cell noCPT: qHTS for Inhibitors of human tyrosyl-DNA phosphodiesterase 1 (TDP1): qHTS in cells in absence of CPT; DT40 Tdp1-/- hTDP1 cells, no CPT, ATP luminescence, 48 h; Potency, µM (top dose mostly 46.2 µM), inactives show top-dose activity change, negative = growth inhibition, usual class: inhibitors; hit rate 15% among 420,000; note: potency is the fitted concentration of half-maximal effect; nearly all actives have a fitted effect of over 55% in size
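Growth of hTDP1-complemented DT40 Tdp1-knockout cells is measured by ATP luminescence after at least 48 hr compound exposure at 37 °C, with DMSO substituting for the 20 nM CPT used in the parallel screen.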
ALOX12 inh: Primary qHTS assay for inhibitors of human arachidonate 12S-lipoxygenase (ALOX12): Round 2 | Polyunsaturated fatty acid lipoxygenase ALOX12 (Homo sapiens), P18054 | hit rate 1.1% among 580,000 | Potency, µM (doses to about 108 µM), without a hit: top-dose activity change, negative = inhibition, hits mostly inhibitors | purified 12hLO, xylenol orange hydroperoxide absorbance; note: potency is the fitted concentration of half-maximal effect
Target sequence (P18054 whole entry, looked up): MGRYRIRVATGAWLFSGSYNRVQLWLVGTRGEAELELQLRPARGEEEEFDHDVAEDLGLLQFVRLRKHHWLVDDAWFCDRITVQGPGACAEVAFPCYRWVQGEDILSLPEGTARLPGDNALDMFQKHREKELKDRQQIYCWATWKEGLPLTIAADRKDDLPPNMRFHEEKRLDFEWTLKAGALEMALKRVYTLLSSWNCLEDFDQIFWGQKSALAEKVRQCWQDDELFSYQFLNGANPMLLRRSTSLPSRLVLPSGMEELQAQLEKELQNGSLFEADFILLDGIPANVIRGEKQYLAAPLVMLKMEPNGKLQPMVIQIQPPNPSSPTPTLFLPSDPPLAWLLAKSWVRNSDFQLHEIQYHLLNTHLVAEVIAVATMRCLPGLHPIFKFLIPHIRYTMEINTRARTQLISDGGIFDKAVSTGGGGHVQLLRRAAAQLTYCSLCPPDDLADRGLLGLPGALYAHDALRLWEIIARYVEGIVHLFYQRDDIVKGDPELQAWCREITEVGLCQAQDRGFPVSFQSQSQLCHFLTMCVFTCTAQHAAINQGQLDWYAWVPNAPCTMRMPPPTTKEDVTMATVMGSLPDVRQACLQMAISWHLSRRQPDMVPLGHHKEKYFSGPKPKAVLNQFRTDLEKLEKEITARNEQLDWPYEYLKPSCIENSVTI
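Purified human 12hLO (150 nM final) in 25 mM Hepes, 0.01% Triton X-100, pH 7.0 was preincubated 15 min at room temperature with compound. Then 40 uM arachidonic acid was added, 30 min. Hydroperoxide was read by Fe-XO absorbance ratio 573/405 nm.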
IL-1B inflam inh: qHTS for Inhibitors of Inflammasome Signaling: IL-1-beta AlphaLISA Primary Screen; THP-1 LPS/ATP IL-1B secretion, AlphaLISA, 16 h; active compounds read low; activity change, % at 57.5 µM; hit rate 4.7% among 360,000; in the data active = activity change below about -50%; inconclusive = mostly about -30% to -49%
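THP-1 cells pretreated 1 hr with compounds (up to 57.5 uM final), then stimulated with LPS (250 ng/mL final) plus ATP (1.25 mM final); secreted IL-1B measured by AlphaLISA after 16 hr, decreased signal indicating inhibition.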
HT1080 IDH1KD tx: qHTS for induction of synthetic lethality in tumor cells producing 2HG: qHTS for the HT-1080-IDH1KD cell line | AID 686971, 2013 | hit rate 2% among 360,000 | Potency, µM (series often up to 46.1 µM), inactives show at the top dose activity, negative = toxicity, usual class: cytotoxic | HT-1080 IDH1 knockdown viability, ATP luminescence, 48 h;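 note: potency is the fitted concentration of half-maximal effect; 0% = DMSO wells and -100% = cell-free medium wells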
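Using the IDH1-knockdown HT-1080 line run in the same batch and compound series as the NT line, viability after 48 h at 37 °C was determined by CellTiter-Glo luminescence and expressed as % activity.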
TDP1 cell CPT: qHTS for Inhibitors of human tyrosyl-DNA phosphodiesterase 1 (TDP1): qHTS in cells in presence of CPT; hit rate 12% among 420,000; Potency, µM (titrated, usually from 46.2 µM), for the others: top-dose activity change, negative = growth inhibition, actives largely listed as inhibitors; chicken DT40 Tdp1-/-;hTDP1 cells + 20 nM CPT, ATP luminescence, 48 h; note: potency is the fitted concentration of half-maximal effect; nearly all actives have a fitted effect of over 55% in size
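Cell growth measured by CellTiter-Glo luminescence after a minimum 48 h, 37 C compound exposure with 20 nM CPT in Tdp1-knockout DT40 cells stably expressing hTDP1, seeded 400/well; qHTS titration format.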
Active calls of the source: *; ? = inconclusive; / = not tested or not shown; ! = not confirmed by another sample; [ ] = remark or other dose. Unless noted, calls come from the whole dose curve; as a rule, active = well fitted curve in the direction sought with a large enough effect; inconclusive = small, poorly fitted or top-dose-only effect, or another doubt; inactive = no such curve, though single readings can be large; an effect the other way counts as inactive or inconclusive. Unless noted, % is set by controls: 0 for no effect and ±100 for the full control effect.

SMILES | HT1080NT lethal | TDP1 cell noCPT | ALOX12 inh | IL-1B inflam inh | HT1080 IDH1KD tx | TDP1 cell CPT
CCC(C)Nc1c2c(nc3c(-c4ccccc4)c(C)nn13)CCC2 (stereo not drawn) | -19.2% | ? | -28.6% | ? | ? | ?
COc1cccc(-c2ncc3c(n2)OCCN(c2ccccc2)C3=O)c1 | / | / | 7.1%[176 µM] | / | / | /
COC(=O)CC/C(=N/Nc1ccc(Cl)c(Cl)c1)C(=O)OC | 7.9% | 7.6% | 15.8µM* | 19.8 | 17.3% | -3.6%
CN(c1nc2ccccc2nc1Cl)S(=O)(=O)c1ccccc1 | -3.5% | 23.1µM* | -0.7% | -6.1 | 3.6% | ?
CCN(CC)c1ccc(S(=O)(=O)N(CC)CC)cc1NC(=O)C1CCCC1 | 0.4% | ? | -1.3% | -4.3 | -12.9% | ?
O=C(CCc1ncc(-c2ccc(Cl)cc2)o1)Nc1ccc(F)cc1F | / | / | -8.9% | / | / | /
FC(F)(F)c1cc(CN2CCCC3(CCNCC3)C2)cc(C(F)(F)F)c1 | / | 18.4µM* | 11.0%[57.4 µM] | / | / | ?
N#Cc1nc(/C=C/c2ccc(F)cc2)oc1N1CCCCC1 | / | ? | 2.9% | / | / | ?
CCCc1nc2sc3ccccc3c(=O)c2c(=O)n1Cc1ccc(OC)cc1 | -16.6% | 20.6µM* | 0.0% | 39.9 | -6.0% | 13µM*
Cc1onc(-c2ccccc2)c1C(=O)OCC(=O)c1ccccc1 | 0.7% | ? | 0.0% | 20.9 | -4.5% | -0.7%
COc1ccc(-c2nc3cc(NC(=O)CC(C)C)ccc3o2)cc1OC | / | / | 30.9% | / | / | /
CC(C)N(Cc1nc(-c2ccc(Cl)cc2)no1)C(=O)c1ccco1 | / | 23.1µM* | -16.0% | / | / | ?
CCOC(=O)N1CCN(C(=O)CSCC(=O)Nc2nc(-c3ccccc3)cs2)CC1 | -7.2% | ? | 3.5% | -7.9 | -15.3% | 20.6µM*
COCCn1cc(CN2CCN(Cc3cccc(F)c3)CC2)ccc1=O | / | / | 53.9% | / | / | /
CC(C)CC1=NN2C(=N)/C(=C\c3coc4ccccc4c3=O)C(=O)N=C2S1 | 4.1% | 0.0% | ? | 20.8 | -0.1% | ?
O=c1oc2ccc(Cl)cc2nc1/C=C(\O)c1ccco1 | -18.2% | 18.4µM* | 227.9% | -4.2 | -20.1% | ?
C=CCNC(=S)NNC(=O)C(CC)CC(C)(C)O (stereo not drawn) | / | / | 19.1% | / | / | /
N#C/C(=C/c1ccc(-c2ccc(S(=O)(=O)N3CCOCC3)cc2)o1)C(=O)NC1CC1 | -21.2% | 14.6µM* | -18.5% | ? | -7.3% | -107.3%
Cc1cc(Cl)c2oc(C(=O)N3CCN(c4ccncc4)CC3)c(C)c2c1 | 11.6µM* | 13µM* | -11.4% | -88.2* | 11.6µM* | 20.6µM*
COc1ccc(/C=N/NC(=O)c2ccccc2Cl)cc1CSc1nc2ccccc2s1 | 4.47µM* | 4.61µM* | -22.4% | 49.9 | ? | 5.8µM*
Cc1ccc(N2CCN(C(=O)c3ccccc3Br)CC2)c(C)c1 | -13.2% | 25.9µM* | ? | -2.0 | -0.8% | ?
NC(=O)NCCC(=O)N1CCc2onc(C(c3ccccc3)c3ccccc3)c2C1 | / | / | 25.4% | / | / | /
O=C(C1CCCN(S(=O)(=O)c2cccc3nonc23)C1)N1CCN(c2ccccc2)CC1 (stereo not drawn) | -4.4% | 22.4µM* | -15.4% | -50.6* | -14.1% | ?
COc1ccc(C)cc1NC(=O)Cn1cc(S(=O)(=O)Cc2ccccc2Cl)c2ccccc21 | / | 20.6µM* | ? | / | / | ?
CC(C)N(Cc1nc(-c2ccccc2)no1)C(=O)c1ccc(Br)o1 | -28.6% | 16.4µM* | 4.2% | -21.8 | -18.5% | -20.0%
SMILES | HT1080NT lethal | TDP1 cell noCPT | ALOX12 inh | IL-1B inflam inh | HT1080 IDH1KD tx | TDP1 cell CPT
CCOc1ccc(CC(=O)Nc2ccc(NC(=O)c3ccco3)cc2)cc1OCC | -23.7% | -6.2% | -5.8% | ? | 11.6µM* | ?
O=C(c1ccccc1F)N1CCN(Cc2ccc3c(c2)OCO3)CC1 | 1.4% | -24.7% | ? | -66.9* | -16.6% | 10.9%
COCCNC(=O)C1(C)CCCN(CCC(=O)c2ccc(Br)cc2)C1 (stereo not drawn) | ? | 7.31µM* | -14.6% | -15.5 | ? | 5.8µM*
CCONC(=O)C(NC(=O)c1ccc(Cl)cc1)C(C)CC (stereo not drawn) | / | / | 2.5% | / | / | /
CSc1ccc(-c2noc(-c3ncn4c3COC(c3ccccc3Cl)C4)n2)cc1 (stereo not drawn) | / | / | 28.4% | / | / | /
Cc1nn(Cc2ccccc2)c2sc(C(=O)N3CCN(Cc4ccc5c(c4)OCO5)CC3)cc12 | ? | ? | 12.8% | ? | ? | 16.4µM*
CN(Cc1ccccc1)c1nc2c(c(=O)n(C)c(=O)n2C)n1CCSc1ncccn1 | -2.8% | 18.4µM* | -1.2% | 6.1 | -0.9% | 23.1µM*
C=CCn1c(O)c(N=NC(=S)Nc2ccc(OC)cc2)c2ccccc21 | -10.3% | 4.61µM* | 4.5% | 9.1 | -20.2% | 3.66µM*
CC(=O)NCCn1c(SCc2ccccc2F)nc2ccccc2c1=O | -21.9% | 20.6µM* | 0.0% | 8.1 | -13.4% | 16.4µM*
Cc1cccn2c(/C=N/OCc3ccc(F)cc3)c(-c3ccc(Cl)cc3)nc12 | 5.5% | ? | 1.3% | 8.2 | 5.4% | ?
COc1cc(OC)cc(-c2cc3ccc(OC)cc3cn2)c1 | ? | 13µM* | -17.9% | -3.6 | ? | 16.4µM*
COc1cc2ccccc2cc1C(=O)Nc1nccs1 | -18.3% | ? | -25.3% | -1.0 | -15.2% | 14.6µM*
Cc1ccc2[nH]c(=O)c(CN(CCc3ccccc3)Cc3nnnn3CC3CCCO3)cc2c1 (stereo not drawn) | -4.1% | ? | ? | -22.5 | -4.6% | ?
COc1ccccc1/C=c1\sc2nc(-c3ccccc3OC)nn2c1=O | -0.6% | 16.4µM* | -11.7% | 7.2 | -2.0% | ?
CCOC(=O)c1ccccc1Nc1cc(C)nc2nc(-c3ccco3)nn12 | / | 16.4µM* | -24.0% | / | / | ?
COc1ccc(-c2cc(N3CCCC(NC(=O)c4ccccn4)C3)n[nH]2)cc1 (stereo not drawn) | / | / | 57.1% | / | / | /
OC(c1cc2n(n1)CCN(c1ncc(C(F)(F)F)cc1Cl)C2)C1CC1 (stereo not drawn) | / | / | 53.1% | / | / | /
